Experiment [1] can be described thus: qHTS assay to identify small molecule antagonists of the thyroid receptor (TR) signaling pathway - cell viability counter screen (AID 743064). Further: nearly all actives have a fitted effect of over 50% in size. In short, it runs like this:
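Counter screen for cytotoxicity: compound plus T3 (1 nM final) on GH3.TRE-Luc cells, 23.5 h at 37 °C, then fluorescence viability readout with CellTiter-Fluor.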

The nature of experiment [2]: qHTS assay to identify small molecule antagonists of the thyroid receptor (TR) signaling pathway (AID 743065). Further: series mostly up to about 70 µM; nearly all actives have a fitted effect of over 55% in size. In short, it runs like this:
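GH3.TRE-Luc rat pituitary cells (two TREs driving luciferase) were dosed with compound, then stimulated with 1 nM T3 (final) for 23.5 h at 37 C. ONE-Glo luminescence was the read-out, with CellTiter-Fluor fluorescence as the cytotoxicity counter-screen.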

In experiment [3] the test system is thyroid hormone receptor (rat, GH3 cells). The experiment is described as follows: qHTS assay to identify small molecule agonists of the thyroid receptor (TR) signaling pathway (AID 743066; calls by dose curve).
Experiment [4] has as its target Estrogen receptor (Homo sapiens) (UniProt P03372). The experiment is described as follows: qHTS assay to identify small molecule antagonists of the estrogen receptor alpha (ER-alpha) signaling pathway (AID 743069; active means well fitted curve in the direction sought with a large enough effect in the signal ratio in the repeat runs, not every such curve was filed as active; the % refers to the signal ratio). An outline of the steps: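 Beta-lactamase FRET fluorescence is read after 2 hr at room temperature with LiveBLAzer B/G substrate. Before that, ER-alpha-bla HEK293 cells sit 4 hr after plating, then receive compound plus 17beta-estradiol and incubate 18 hr at 37C.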

Experiment [5] in a line: qHTS assay to identify small molecule antagonists of the estrogen receptor alpha (ER-alpha) signaling pathway - cell viability counter screen (AID 743074; calls by dose curve;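 further: HEK293 cells carrying ER-alpha-UAS-bla reporter stimulated with 17beta-estradiol; nearly all actives have a fitted effect of over 45% in size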).
Experiment [6] concerns the target Estrogen receptor (Homo sapiens) (UniProt P03372). The experiment is described as follows: qHTS assay to identify small molecule agonists of the estrogen receptor alpha (ER-alpha) signaling pathway (AID 743075; calls by dose curve;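 further: HEK293 GripTite cells with ER-alpha and UAS-driven beta-lactamase reporter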).
The target is the same in experiment [7]. The experiment can be described thus: qHTS assay to identify small molecule agonists of the estrogen receptor alpha (ER-alpha) signaling pathway using the BG1 cell line (AID 743079). Further: nearly all actives have a fitted effect of over 20% in size. Further: potency means the concentration at half of the fitted maximal effect.
The nature of experiment [8]: qHTS assay to identify small molecule antagonists of the estrogen receptor alpha (ER-alpha) signaling pathway using the BG1 cell line (AID 743080; calls by dose curve;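 further: BG1 cells stimulated with 17beta-estradiol alongside compound; series mostly up to about 70 µM; nearly all actives have a fitted effect of over 25% in size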). In short, it runs like this: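 Luminescence from a 4×ERE-luciferase reporter in BG1-Luc-4E2 cells served as read-out. Cells, pre-cultured 5 days in stripped-serum phenol-red-free medium, were exposed to compound with 17beta-estradiol co-stimulation for 21.5 h at 37 C.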

Experiment [9] in a line: qHTS assay to identify small molecule antagonists of the estrogen receptor alpha (ER-alpha) signaling pathway using the BG1 cell line - cell viability counter screen (AID 743081).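 Further: compound given together with 17beta-estradiol as the ER stimulus; series mostly up to about 70 µM; nearly all actives have a fitted effect of over 45% in size.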
The target in experiment [10] is Aromatase (Homo sapiens) (UniProt P11511). The experiment is described as follows: qHTS assay to identify aromatase inhibitors (AID 743083). Further: series mostly up to about 70 µM; nearly all actives have a fitted effect of over 55% in size.
A short description of experiment [11]: qHTS assay to identify aromatase inhibitors - cell viability counter screen (AID 743084).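 Further: cells stimulated with testosterone during compound exposure; nearly all actives have a fitted effect of over 55% in size.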
Experiment [12] can be described thus: qHTS assay to identify small molecule that activate the aryl hydrocarbon receptor (AhR) signaling pathway - cell viability counter screen (AID 743086).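 Further: HepG2 liver cells carrying the AhR DRE luciferase reporter; series mostly up to about 70 µM; nearly all actives have a fitted effect of over 45% in size.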 In short, it runs like this: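 HepG2-AhR-luc (HG2L7.5c1) cells, 4000/well, treated 24 h at 37 C with compound; viability measured as CellTiter-Fluor fluorescence after 30 min in the same wells as the luciferase read.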

The target of experiment [13] is Peroxisome proliferator-activated receptor gamma (Homo sapiens) (UniProt P37231). The experiment is described as follows: qHTS assay to identify small molecule antagonists of the peroxisome proliferator-activated receptor gamma (PPARg) signaling pathway (AID 743191; calls by dose curve; further: series mostly up to about 63 µM; nearly all actives have a fitted effect of over 30% in size). In short, it runs like this: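 GeneBLAzer PPARg UAS-bla HEK293H cells, 5 h post-plating, exposed to compounds 17 h at 37C. LiveBLAzer B/G FRET substrate added for 1 h at room temperature; beta-lactamase reporter read by fluorescence intensity.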

Experiment [14] is described as follows: qHTS assay to identify small molecule antagonists of the peroxisome proliferator-activated receptor gamma (PPARg) signaling pathway - cell viability counter screen (AID 743194). Further: nearly all actives have a fitted effect of over 55% in size. An outline of the steps:
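Cytotoxicity counter screen in PPARg-bla HEK293H cells, same wells as reporter assay. Compounds plus 50 nM rosiglitazone (final) for 17 h at 37 C, then viability read by CellTiter-Glo luminescence.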

A short description of experiment [15]: qHTS assay for small molecule agonists of the antioxidant response element (ARE) signaling pathway - cell viability counter screen (AID 743203; calls by dose curve; further: nearly all actives have a fitted effect of over 55% in size). In short, it runs like this: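 Luminescence read-out (CellTiter-Glo, 30 min at room temperature) measured cell viability in the same wells as the ARE beta-lactamase reporter. HepG2 ARE-bla cells were treated with compounds for 16 hrs at 37C/5% CO2.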

A short description of experiment [16]: qHTS assay for small molecule activators of the heat shock response signaling pathway - cell viability counter screen (AID 743209). Further: nearly all actives have a fitted effect of over 50% in size. In short, it runs like this:
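HSE-bla HeLa; 1500 cells/well; overnight 37 C, 5% CO2; compound 5 h 37 C; LiveBLAzer B/G substrate 2.5 h RT; CellTiter-Glo 30 min RT; luminescence.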

A short description of experiment [17]: qHTS assay for small molecule activators of the heat shock response signaling pathway (AID 743210; active means well fitted activation curve with a large enough effect in the signal ratio in the repeat runs, with a control signal flat, not every such curve was filed as active; the % refers to the signal ratio;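 further: HeLa cells with beta-lactamase reporter driven by heat shock elements; series mostly up to about 63 µM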). In short, it runs like this:
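Beta-lactamase reporter read-out: FRET substrate fluorescence after 2.5 h at RT, following 5 h compound treatment at 37 C of HeLa cells carrying HSE-driven bla reporter; quantitative HTS format.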

In experiment [18] the target is Peroxisome proliferator-activated receptor gamma (Homo sapiens) (UniProt P37231). The experiment can be described thus: qHTS assay to identify small molecule agonists of the peroxisome proliferator-activated receptor gamma (PPARg) signaling pathway (AID 743094; active means well fitted activation curve with a large enough effect in the signal ratio in the repeat runs, not every such curve was filed as active; the % refers to the signal ratio). An outline of the steps:
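HEK293H PPARg-bla cells, 5 h settle at 37C/5% CO2; compound (DMSO) 17 h, 37C; B/G FRET substrate 1 h RT; fluorescence intensity read-out. qHTS format.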

Experiment [19] can be described thus: qHTS assay for small molecule agonists of the antioxidant response element (ARE) signaling pathway (AID 743202; active means well fitted activation curve with a large enough effect in the signal ratio in the repeat runs, not every such curve was filed as active; the % refers to the signal ratio). An outline of the steps:
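HepG2 ARE-bla reporter line, 2,000 cells/well; 5 h preincubation 37 C/5% CO2; compound (DMSO) 16 h 37 C; B/G FRET substrate 2 h RT; fluorescence intensity.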

The target in experiment [20] is Aryl hydrocarbon receptor (Homo sapiens) (UniProt P35869). The experiment can be described thus: qHTS assay to identify small molecule that activate the aryl hydrocarbon receptor (AhR) signaling pathway (AID 743085).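 Further: HG2L7.5c1 human HepG2 liver cells with stably integrated DRE-driven firefly reporter; series mostly up to about 70 µM; nearly all actives have a fitted effect of over 15% in size.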 An outline of the steps: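 Measured in HG2L7.5c1 cells: CellTiter-Fluor signal (30 min incubation, 37C) for viability, then luciferase luminescence (30 min, room temperature). Compound contact time was 24 h at 37C, following a 5 h pre-incubation.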

Inconclusive results are not listed. Some compounds were tested as several samples or in several runs, with calls that do not always agree. Calls of active or inactive are those of the source. Unless noted, the call rests on the fitted dose curve; in most records, active means well fitted curve in the direction sought with a large enough effect in the repeat runs; inconclusive means weak or mixed curves; inactive means no such curve, though single readings can be large; an effect the other way counts as inactive or inconclusive.

Sequence of Peroxisome proliferator-activated receptor gamma (Homo sapiens) (P37231 whole entry, looked up): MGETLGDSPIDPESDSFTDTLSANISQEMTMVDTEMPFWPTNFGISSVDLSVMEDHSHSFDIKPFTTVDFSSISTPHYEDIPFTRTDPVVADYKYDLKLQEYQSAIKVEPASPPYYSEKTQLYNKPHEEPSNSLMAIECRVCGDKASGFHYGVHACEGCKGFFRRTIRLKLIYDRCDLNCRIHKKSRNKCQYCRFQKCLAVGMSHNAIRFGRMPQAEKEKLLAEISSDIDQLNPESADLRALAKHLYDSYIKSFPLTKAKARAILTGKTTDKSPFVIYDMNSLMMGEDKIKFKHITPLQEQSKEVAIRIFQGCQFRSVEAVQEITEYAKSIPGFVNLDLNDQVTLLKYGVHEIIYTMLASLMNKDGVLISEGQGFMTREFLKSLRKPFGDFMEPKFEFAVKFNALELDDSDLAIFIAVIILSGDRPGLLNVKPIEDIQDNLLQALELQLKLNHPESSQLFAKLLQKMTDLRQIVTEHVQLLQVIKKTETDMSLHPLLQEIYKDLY
Sequence of Estrogen receptor (Homo sapiens) (P03372 whole entry, looked up): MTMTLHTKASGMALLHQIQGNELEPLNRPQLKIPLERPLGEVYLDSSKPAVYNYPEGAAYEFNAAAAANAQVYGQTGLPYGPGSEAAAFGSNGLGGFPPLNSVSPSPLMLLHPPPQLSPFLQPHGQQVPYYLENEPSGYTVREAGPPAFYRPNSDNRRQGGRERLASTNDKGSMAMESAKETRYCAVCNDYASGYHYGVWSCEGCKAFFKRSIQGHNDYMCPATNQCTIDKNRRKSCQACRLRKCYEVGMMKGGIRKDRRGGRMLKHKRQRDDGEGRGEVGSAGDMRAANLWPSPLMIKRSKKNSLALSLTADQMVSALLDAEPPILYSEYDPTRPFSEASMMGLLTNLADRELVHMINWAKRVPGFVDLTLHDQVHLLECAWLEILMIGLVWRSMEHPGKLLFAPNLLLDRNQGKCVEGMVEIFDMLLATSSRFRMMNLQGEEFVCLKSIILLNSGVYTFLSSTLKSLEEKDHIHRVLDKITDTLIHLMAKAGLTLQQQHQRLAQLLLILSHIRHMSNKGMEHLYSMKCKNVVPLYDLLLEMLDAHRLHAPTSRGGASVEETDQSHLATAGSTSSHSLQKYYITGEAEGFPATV
Sequence of Aryl hydrocarbon receptor (Homo sapiens) (P35869 whole entry, looked up): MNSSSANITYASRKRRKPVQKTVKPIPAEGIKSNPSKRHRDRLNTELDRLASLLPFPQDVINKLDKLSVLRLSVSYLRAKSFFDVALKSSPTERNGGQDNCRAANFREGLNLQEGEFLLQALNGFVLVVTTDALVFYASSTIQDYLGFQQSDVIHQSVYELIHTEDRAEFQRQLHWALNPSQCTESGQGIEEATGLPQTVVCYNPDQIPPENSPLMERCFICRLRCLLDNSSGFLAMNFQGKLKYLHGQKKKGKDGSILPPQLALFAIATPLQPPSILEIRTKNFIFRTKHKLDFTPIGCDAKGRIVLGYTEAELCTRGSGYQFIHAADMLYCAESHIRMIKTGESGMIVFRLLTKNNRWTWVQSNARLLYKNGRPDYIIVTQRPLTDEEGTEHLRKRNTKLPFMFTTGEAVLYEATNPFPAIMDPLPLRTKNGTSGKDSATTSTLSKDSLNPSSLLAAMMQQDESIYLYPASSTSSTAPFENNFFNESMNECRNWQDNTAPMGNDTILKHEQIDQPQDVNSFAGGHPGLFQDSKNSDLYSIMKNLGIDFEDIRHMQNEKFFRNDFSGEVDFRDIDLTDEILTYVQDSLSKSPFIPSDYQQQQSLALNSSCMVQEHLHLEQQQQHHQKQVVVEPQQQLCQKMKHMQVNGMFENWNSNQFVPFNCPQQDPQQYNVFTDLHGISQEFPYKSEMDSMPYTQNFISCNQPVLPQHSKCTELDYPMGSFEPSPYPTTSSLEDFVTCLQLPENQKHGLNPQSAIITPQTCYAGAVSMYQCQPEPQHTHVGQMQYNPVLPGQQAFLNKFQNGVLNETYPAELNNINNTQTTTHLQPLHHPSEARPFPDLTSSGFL
Sequence of Aromatase (Homo sapiens) (P11511 whole entry, looked up): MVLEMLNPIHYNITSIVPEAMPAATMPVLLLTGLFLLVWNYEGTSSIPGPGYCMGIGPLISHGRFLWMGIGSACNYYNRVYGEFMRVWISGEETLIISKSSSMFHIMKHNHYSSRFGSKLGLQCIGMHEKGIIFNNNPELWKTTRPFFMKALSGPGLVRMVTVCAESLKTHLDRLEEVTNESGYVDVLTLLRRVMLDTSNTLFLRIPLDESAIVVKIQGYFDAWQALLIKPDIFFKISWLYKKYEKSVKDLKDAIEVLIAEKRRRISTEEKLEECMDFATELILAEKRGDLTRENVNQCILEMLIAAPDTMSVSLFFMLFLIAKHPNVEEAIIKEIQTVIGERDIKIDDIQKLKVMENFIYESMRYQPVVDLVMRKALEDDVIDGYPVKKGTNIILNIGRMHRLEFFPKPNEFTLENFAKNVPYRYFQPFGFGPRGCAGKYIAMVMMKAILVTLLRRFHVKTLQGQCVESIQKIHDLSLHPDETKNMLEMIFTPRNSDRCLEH

On to `CCOC(=O)[C@H](CCc1ccccc1)N[C@@H](C)C(=O)N1[C@H](C(=O)O)C[C@@H]2CCC[C@@H]21`, for which the Potency result in experiment [1], in experiment [2], in experiment [6], in experiment [7], in experiment [9] and in experiment [10] was “inactive” each time. Also, the Potency entry in experiment [11], in [12], in experiment [13] and in [15] was “inactive” throughout. The compound was classed as inactive in experiment [3], in [4], in experiment [5], in [8], in experiment [14] and in [16]. Besides, the compound was called inactive in [17].
On to `c1cnc(N2CCN(Cc3ccc4c(c3)OCO4)CC2)nc1`, for which the Potency result in experiment [1], in experiment [2], in experiment [6], in experiment [7], in experiment [9] and in experiment [10] was “inactive” each time. For the same compound, the Potency result in experiment [11], in [12], in experiment [13], in experiment [19] and in [15] was “inactive” each time. The result in experiment [3], in experiment [4], in experiment [5], in experiment [8], in [18] and in experiment [14] was inactive. Besides, in [17], the result was inactive.
Regarding `NS(=O)(=O)c1cc(C(=O)O)cc(N2CCCC2)c1Oc1ccccc1`, the Potency result in experiment [1], in experiment [2], in experiment [6], in experiment [7], in experiment [9] and in [10] was “inactive” throughout. The Potency result in [11], in experiment [20], in experiment [12], in experiment [19] and in experiment [15] was “inactive” in each case. The compound was called inactive in [3], in [4], in experiment [5], in [8], in [14] and in experiment [16]. Besides, in experiment [17], the compound was called inactive.
For `OC1CCCCC1c1ccccc1` (stereo not given), the Potency result in experiment [1], in [2], in [6], in [7], in [9] and in [10] was “inactive” throughout. The Potency result in experiment [11], in [20], in experiment [12] and in experiment [15] was “inactive” in each case. The compound was called inactive in [3], in experiment [4], in [5], in [8], in experiment [14] and in experiment [16]. In addition, in experiment [17], the outcome was inactive.
For `CCOC(=O)Nc1ccc(NCc2ccc(F)cc2)nc1N`, the Potency entry in experiment [1], in experiment [2], in [6], in experiment [9], in experiment [11] and in experiment [12] was “inactive” in each case. The Potency result in experiment [13], in experiment [19] and in [15] was “inactive” each time. The outcome in [3], in [4], in experiment [5], in [8], in experiment [18] and in [16] was inactive. In addition, the compound was classed as inactive in experiment [17]. For the same compound, in [7], the Potency is 3.35 µM (active) and inactive.
Take `Cc1ccc(Cl)cc1Cl`: the Potency entry in experiment [1], in experiment [2], in experiment [6], in experiment [7], in experiment [9] and in [10] was “inactive” each time. The Potency result in experiment [11], in [20], in experiment [12], in experiment [19] and in [15] was “inactive” each time. In addition, the compound was classed as inactive in experiment [3], in experiment [4], in experiment [5], in [8], in experiment [14] and in experiment [16]. Further, the outcome in experiment [17] was inactive.
Take `C=C1CC[C@H]2C[C@@H]1C2(C)C`: the Potency result in [1], in experiment [2], in experiment [6], in experiment [7], in experiment [9] and in experiment [10] was “inactive” in each case. For the same compound, the Potency result in [11], in experiment [12], in experiment [19] and in [15] was “inactive” in each case. Besides, the compound was classed as inactive in experiment [3], in experiment [4], in experiment [5], in experiment [8], in [18] and in experiment [14]. Also, the call in [16] and in experiment [17] was inactive.
With `C=C[Si](OC(=C)C)(OC(=C)C)OC(=C)C`, the Potency result in [1], in experiment [2], in [6], in experiment [9], in experiment [10] and in experiment [11] was “inactive” each time. Also, the Potency result in experiment [20], in [12], in [13] and in experiment [15] was “inactive” each time. Further, the compound was called inactive in [3], in experiment [4], in experiment [5], in experiment [8], in experiment [14] and in [16]. The compound was called inactive in experiment [17].

The record behind these values is PubChem BioAssay (Tox21).
